# Screens from PubChem.
# PHOSPHO1 block: blocks human PHOSPHO1 phosphatase activity; AID 1565; recombinant PHOSPHO1, absorbance phosphatase assay; 290,000 compounds, 1.1% hits; inhibition, % at 13.3 µM; Q8TCT1; in the data active means inhibition above about 60%
# Target sequence (Q8TCT1 whole entry, looked up): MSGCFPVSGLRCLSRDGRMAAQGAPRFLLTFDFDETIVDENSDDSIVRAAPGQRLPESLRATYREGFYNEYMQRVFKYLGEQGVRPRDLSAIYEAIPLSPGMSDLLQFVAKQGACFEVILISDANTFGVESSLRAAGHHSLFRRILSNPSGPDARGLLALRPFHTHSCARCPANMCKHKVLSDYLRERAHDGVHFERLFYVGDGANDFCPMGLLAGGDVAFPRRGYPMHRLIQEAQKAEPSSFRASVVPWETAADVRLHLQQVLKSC
# esBAF inh: inhibitors of esBAF chromatin remodeling in mouse ES cells | Bmi1-luciferase knock-in reporter, 24 h; 100% = twice the neutral-well signal | 350,000 compounds, 2% hits | reporter increase, % at 12.5 µM | AID 602393; in the data active means activation above about 40%; inconclusive means no clear call, values can overlap the other calls;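 further: 0% = median of the plate's neutral control wells and 100% = double that signal; a rise in the Bmi1 reporter signal indicates esBAF inhibition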
# MITF TRPM1 HTS: activators of MITF-driven TRPM1 promoter activity in SK-MEL-5 cells; SK-MEL-5 TRPM1-promoter luciferase, 24 h; % of positive control, neutral wells = 0; activation, % at 12.5 µM; 300,000 compounds, 0.75% hits;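 active means mean activation of at least 80% with every replicate also reaching 80%; inconclusive means mean reaches 80% but some replicate falls short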;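 further: 0% = neutral control wells and 100% = parthenolide positive control wells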
# Wnt act: activates Wnt/beta-catenin signaling in a reporter cell assay. activator, plate reader. activation, % at 9.35 µM. 300,000 compounds, 1.2% hits; in the data active means activation above about 30%, passing the limit was not always enough; inconclusive means no clear call, values can overlap the other calls;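 further: 0% = neutral control wells and 100% = positive control wells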
# APOBEC3G inh: APOBEC3G (human) deaminase inhibition | Q9HC16 | recombinant A3G, ssDNA deamination FAM/TAMRA fluorescence | inhibition, % at 20 µM | 330,000 compounds, 0.28% hits | AID 493012;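 active means inhibition of at least 40% at 20 µM, with no more than 30% in the related APOBEC3A deaminase screen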;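 further: plate controls were DMSO wells with A3G for no effect and wells lacking A3G enzyme for full effect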
# APOBEC3A inh: human APOBEC3A DNA deaminase inhibition; inhibition, % at 20 µM; 330,000 compounds, 0.41% hits; P31941; recombinant A3A, FAM/TAMRA ssDNA deamination fluorescence;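 active means at least 40% inhibition at 20 µM here, with at most 30% in a related deaminase screen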;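 further: plate controls were A3A with DMSO for no effect and wells lacking A3A enzyme for full effect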
# Target sequence (P31941 whole entry, looked up): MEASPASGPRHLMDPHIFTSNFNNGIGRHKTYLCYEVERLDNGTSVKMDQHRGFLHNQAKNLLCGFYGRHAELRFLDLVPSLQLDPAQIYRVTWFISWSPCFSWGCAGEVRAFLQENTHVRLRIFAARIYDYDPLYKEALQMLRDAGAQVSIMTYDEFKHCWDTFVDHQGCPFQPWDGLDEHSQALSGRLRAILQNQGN
# * marks the source's active call; other numbers are inactive results; ? = inconclusive; nt = no result given. Most compounds without a hit are left out; they make up all but 3.6% or so of the library.
SMILES,PHOSPHO1 block,esBAF inh,MITF TRPM1 HTS,Wnt act,APOBEC3G inh,APOBEC3A inh
COc1ccccc1OCC(=O)NC1CCCCCCC1,nt,16,10,0,-1,1
CCOC(=O)CN=C1CC(C)(C)CC2=C1Sc1ncnc(N(C)C)c1N2,97*,-4,-15,-2,9,0
COC(=O)c1ccc(COc2ccc(C(C)(C)C)cc2)o1,46,?,41,21,-5,1
C/C=C/c1ccc2c(c1)O[C@H](CN(C)C(=O)Cc1cccnc1)[C@H](C)CN([C@H](C)CO)S2(=O)=O,nt,-10,nt,nt,nt,nt
CN(CC(=O)Nc1cccc(F)c1)C(=O)c1cccc2ccccc12,nt,13,4,-5,-7,-4
Clc1ccc(-c2noc(CN3CCCC3)n2)cc1,7,44*,nt,0,-5,-3
O=C(NC(=S)Nc1cnc2ccccc2c1)c1ccccc1,43,nt,55,53*,-17,-2
COc1ccc(NC(=O)N(C)C[C@@H]2Oc3ccc(NS(=O)(=O)c4c(C)noc4C)cc3CC(=O)N([C@@H](C)CO)C[C@@H]2C)cc1,nt,-22,nt,nt,nt,nt
CN(C)c1cccc(C(=O)OCC(=O)N(Cc2ccccc2)C2CCS(=O)(=O)C2)c1 (stereo unspecified),40,46*,6,-2,-3,5
COc1ccc(OCc2nc3ccccc3[nH]2)cc1,3,21,72,nt,-8,-4
CCCCc1ccc(NC(=O)Nc2cccnc2)cc1,14,51*,62,12,5,10
COc1cccc2sc3ccc(NCc4ccc5c(c4)OCO5)cc3c(=O)c12,-2,15,20,0,-9,-1
O=C(Nc1cc(Br)ccc1O)c1cc(-c2ccccc2)on1,34,26,43,13,6,7
CC(=O)N(C)C[C@H]1Oc2cc(C3=CCCC3)ccc2S(=O)(=O)N([C@H](C)CO)C[C@H]1C,nt,-3,nt,nt,nt,nt
O=C/C(=C\Nc1ccccn1)c1nc2cc(Cl)ccc2o1,-4,47*,-3,-6,-3,-3
CCc1cc2cc(C(=O)Nc3ccc(F)cc3)sc2s1,-13,32,37,49*,-2,-1
COCC(=O)Nc1ccc2c(c1)C(=O)N(C)C[C@H](OC)[C@@H](C)CN(Cc1ccccc1)[C@H](C)CO2,nt,4,nt,nt,nt,nt
CSc1ccccc1NC(=O)c1ccc(Br)o1,0,52*,48,6,-4,-1
CCNC(=O)Nc1ccc2c(c1)C(=O)N(C)[C@H]1CC[C@H](CC(=O)NC3CCCCC3)O[C@H]1CO2,nt,4,nt,nt,nt,nt
NCCNC(=O)c1c(NC(=O)c2ccccc2)sc2c1CCCC2,40,68*,32,1,1,0
C[C@@H]1CCCCO[C@@H](CN(C)C(=O)c2ccccc2)[C@H](C)CN([C@@H](C)CO)C(=O)c2cc(NC(=O)Nc3ccc4c(c3)OCO4)ccc2O1,nt,5,nt,nt,nt,nt
O=C(Nc1ccccc1)C1=C[C@@H](c2ccc(Br)cc2)C[C@@H](OCCCCO)O1,36,57*,72,23,-1,0
C[C@H]1CN([C@@H](C)CO)C(=O)Cc2cc(NC(=O)CCC(F)(F)F)ccc2O[C@@H]1CN(C)Cc1ccc(C(F)(F)F)cc1,nt,2,nt,nt,nt,nt
O=C1OC(c2ccccc2)=N/C1=C\N1CCCCC1,48,85*,86*,-1,-5,-5
COc1cccc(-c2cc(C(=O)NCc3cccs3)no2)c1,3,72*,134*,3,-3,-1
SMILES,PHOSPHO1 block,esBAF inh,MITF TRPM1 HTS,Wnt act,APOBEC3G inh,APOBEC3A inh
COc1ccc(NC(=O)Nc2ccc3c(c2)C(=O)N([C@H](C)CO)C[C@H](C)[C@@H](CN(C)S(C)(=O)=O)OCCCC[C@@H](C)O3)cc1,nt,-2,nt,nt,nt,nt
O=C(Cc1ccccc1)Nc1nnc(-c2ccco2)s1,-16,48*,60,nt,-6,-3
COc1cc2c(cc1OC)-c1cc(Nc3ccccc3)nc(=O)n1CC2,13,nt,nt,45*,5,-7
C[C@@H]1CN([C@@H](C)CO)C(=O)c2cc(NC(=O)Nc3ccc(F)cc3)ccc2O[C@H]1CN(C)S(C)(=O)=O,nt,-4,nt,nt,nt,nt
CNC[C@@H]1Oc2cc(C#Cc3ccc(F)cc3)ccc2S(=O)(=O)N([C@H](C)CO)C[C@H]1C,nt,-7,nt,nt,nt,nt
O=C(CSc1ncnc2c1oc1ccccc12)c1cccs1,26,57*,?,nt,-4,0
O=C(O)c1ccc(-c2noc(-c3cccc(Cl)c3)n2)cc1,nt,63*,87*,17,-5,-2
COc1ccc(CCC(=O)Nc2ccc(OC)c(S(=O)(=O)N3CCCCC3)c2)cc1OC,nt,4,-1,-4,-9,-3
CCN(CC)c1ccc(/C=N/N2CCOCC2)c(O)c1,4,nt,109*,nt,-8,-2
Cc1nc(Nc2ccccc2)sc1-c1ccccc1,-11,nt,58,44*,0,0
CCCn1cnc2cc(NCc3ccccc3O)ccc21,-5,57*,30,8,-13,-3
Cc1ccc(CNC(=O)CCn2cc(-c3ccc(C)cc3)nc2-c2ccncc2)cc1,41,0,5,-1,-9,-5
CCCCCn1nc(C)c(/C=N/NC(=O)c2ccoc2C)c1C,-4,62*,51,nt,3,-2
Cc1ccc(S(=O)(=O)N(C)C[C@@H]2OCCCC[C@@H](C)Oc3ccc(NC(=O)NC4CCCCC4)cc3C(=O)N([C@@H](C)CO)C[C@@H]2C)cc1,nt,13,nt,nt,nt,nt
C[C@@H]1CN([C@@H](C)CO)C(=O)c2cc(NC(=O)Nc3ccc4c(c3)OCO4)ccc2O[C@@H](C)CCCCO[C@H]1CN(C)Cc1ccc(C(=O)O)cc1,nt,4,nt,nt,nt,nt
CN1C(=O)c2cc(NC(=O)Nc3ccc(Cl)cc3)ccc2OC[C@H]2O[C@@H](CC(=O)O)CC[C@@H]21,nt,2,nt,nt,nt,nt
CCCC(=O)N1c2ccccc2C(=C2SC(C(=O)OC)=C(C(=O)OC)S2)C(=S)C1(C)C,-21,-5,-14,-3,-1,1
COc1ccc(-c2coc3cc(OC)cc(OC)c3c2=O)cc1,32,63*,61,1,-4,0
